A short description of assay [1]: qHTS assay to test for compound auto fluorescence at 535 nm (green) in HEK293 cells (AID 720680).
The nature of assay [2]: qHTS assay to test for compound auto fluorescence at 460 nm (blue) in HEK293 cell free culture (AID 720681). The procedure, abridged:
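Blue fluorescence (Ex 405/Em 460 nm, triamterene-equivalent) was read immediately after pin transfer of compound or DMSO into medium (DMEM, 10% FBS) without cells.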

Assay [3] is described as follows: qHTS assay to test for compound auto fluorescence at 590 nm (red) in HEK293 cell free culture (AID 720683). The procedure, abridged: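 Red-channel autofluorescence of compounds in culture medium (DMEM, 10% FBS), no cells, measured at 540/590 nm. Rose Bengal sodium is the reference fluorophore for equivalence.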
Background: qHTS replaces the single test concentration by a dilution series.

The nature of assay [4]: qHTS assay to test for compound auto fluorescence at 535 nm (green) in HepG2 cell free culture (AID 720686).
Assay [5] can be described thus: qHTS assay to test for compound auto fluorescence at 460 nm (blue) in HepG2 cells (AID 720687). The procedure, abridged:
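Blue-channel autofluorescence (Ex/Em 405/460 nm, triamterene-equivalent) was measured after 1 hr compound exposure at 37 C, 5% CO2. Cells were HepG2, plated overnight at 37 C in MEM plus 10% FBS.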

Assay [6] addresses Glucocorticoid receptor (Homo sapiens) (UniProt P04150). The experiment in a line: qHTS assay to identify small molecule agonists of the glucocorticoid receptor (GR) signaling pathway (AID 720691; active means well fitted activation curve with a large enough effect in the signal ratio in the repeat runs, not every such curve was filed as active; the % refers to the signal ratio). The settings on record: GR-bla HeLa, beta-lactamase reporter ratio, 18 h; activation: at 62.4 µM (top of the series) unless noted. The procedure, abridged:
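HeLa GR-bla reporter line; cells pre-incubated 4 h, compound in DMSO 18 h at 37 C; LiveBLAzer B/G FRET substrate 2 h RT; fluorescence intensity read-out.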

For assay [7] the target is unchanged. As to the kind of experiment: qHTS assay to identify small molecule antagonists of the glucocorticoid receptor (GR) signaling pathway (AID 720692; active means well fitted inhibition curve with a large enough effect in the signal ratio in the repeat runs, not every such curve was filed as active; the % refers to the signal ratio; further: potency means the concentration at half of the fitted maximal effect). The procedure, abridged:
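Read-out: beta-lactamase FRET substrate fluorescence, 2 h at room temperature, in HeLa cells stably carrying a GRE-driven bla reporter. Compounds were co-incubated with 5 nM dexamethasone agonist (final) for 18 h at 37 C.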

The nature of assay [8]: qHTS assay to test for compound auto fluorescence at 590 nm (red) in HepG2 cell free culture (AID 720684). The procedure, abridged: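 Cell-free; medium MEM + 10% FBS; compound or DMSO added by pintool; read Ex 540/Em 590 nm; Rose Bengal sodium as red reference fluorophore.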
A short description of assay [9]: qHTS assay to test for compound auto fluorescence at 460 nm (blue) in HepG2 cell free culture (AID 720685). The procedure, abridged:
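Cell-free plates of MEM plus 10% FBS received 23 nL compound or DMSO vehicle; blue-channel (405/460 nm) intensity scored against triamterene as reference fluorophore.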

A number with no mark means an inactive call. Results filed as inconclusive are left out. Calls of active or inactive are those of the source. Unless noted, the call rests on the fitted dose curve; in most records, active means well fitted curve in the direction sought with a large enough effect in the repeat runs; inconclusive means weak or mixed curves; inactive means flat fitted curve, though single readings scatter.

The values that follow come from PubChem BioAssay (Tox21).
On the % scale 0 is the no-effect control and ±100 the full control effect.

Sequence of Glucocorticoid receptor (Homo sapiens) (P04150 whole entry, looked up): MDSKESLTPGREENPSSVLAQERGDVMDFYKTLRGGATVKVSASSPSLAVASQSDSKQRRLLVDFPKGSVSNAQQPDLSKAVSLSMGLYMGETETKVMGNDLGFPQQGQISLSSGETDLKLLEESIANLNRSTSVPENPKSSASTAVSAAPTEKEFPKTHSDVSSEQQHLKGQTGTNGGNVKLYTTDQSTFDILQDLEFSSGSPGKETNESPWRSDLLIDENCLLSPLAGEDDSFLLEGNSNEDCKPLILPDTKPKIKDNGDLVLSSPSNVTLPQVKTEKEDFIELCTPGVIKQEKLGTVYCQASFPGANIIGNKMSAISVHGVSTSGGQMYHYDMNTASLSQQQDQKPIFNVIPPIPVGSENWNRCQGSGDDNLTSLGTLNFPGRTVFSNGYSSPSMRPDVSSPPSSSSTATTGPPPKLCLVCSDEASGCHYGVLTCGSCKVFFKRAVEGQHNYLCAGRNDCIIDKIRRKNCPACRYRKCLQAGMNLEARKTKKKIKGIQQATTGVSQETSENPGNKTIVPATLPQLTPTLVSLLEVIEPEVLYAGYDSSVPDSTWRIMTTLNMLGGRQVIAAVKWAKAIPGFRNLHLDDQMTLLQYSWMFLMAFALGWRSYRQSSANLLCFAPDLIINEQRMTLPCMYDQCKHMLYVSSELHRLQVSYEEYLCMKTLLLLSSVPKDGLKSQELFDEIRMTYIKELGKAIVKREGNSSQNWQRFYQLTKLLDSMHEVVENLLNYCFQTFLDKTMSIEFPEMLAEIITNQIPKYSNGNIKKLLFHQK

For `Cc1cccc(C)c1NC(=O)CN(CC(=O)O)CC(=O)O`, the call in assay [1], in assay [2] and in assay [5] was inactive. The Potency entry in assay [3], in [4], in assay [6] and in assay [7] was “inactive” throughout.

Consider `CC[N+](C)(CC)CCOC(=O)C(O)(c1ccccc1)C1CCCCC1` (stereo not drawn), for which the outcome in assay [1], in assay [2] and in assay [9] was inactive. For the same compound, the Potency result in assay [3], in assay [8], in [4] and in assay [7] was “inactive” throughout.

For `O=C1CCC(=O)O1`, the outcome in assay [1], in assay [2] and in [9] was inactive. For the same compound, the Potency entry in [3], in [8], in assay [4], in assay [6] and in [7] was “inactive” throughout.

With `Nc1ccc(S(=O)(=O)Nc2ccccc2)cc1`, the call in assay [1], in [2], in [9] and in [5] was inactive. Also, the Potency entry in assay [3], in [8], in assay [6] and in assay [7] was “inactive” throughout.

In the case of `COc1ccc(-c2nc3ccc(C4=NNC(=O)CC4C)cc3[nH]2)cc1` (stereo not drawn), the result in assay [1], in assay [2], in assay [9] and in assay [5] was inactive. The Potency result in [3], in assay [8] and in assay [4] was “inactive” throughout.

As to `C[C@@H](c1ncncc1F)C(O)(Cn1cncn1)c1ccc(F)cc1F` (stereo partly drawn), the result in assay [1], in [2] and in [9] was inactive. Moreover, the Potency entry in assay [3], in assay [8], in assay [4], in assay [6] and in assay [7] was “inactive” each time.

For the compound `CN(Cc1ccc(C(C)(C)C)cc1)Cc1cccc2ccccc12`, the result in assay [1], in [2], in [9] and in assay [5] was inactive. Besides, the Potency entry in assay [3], in assay [8], in assay [4] and in assay [7] was “inactive” each time.

In the case of `N=c1ccn2c(n1)O[C@H]1[C@H](O)[C@@H](CO)O[C@H]12`, the call in assay [1], in assay [2], in [9] and in assay [5] was inactive. Also, the Potency entry in [3], in assay [8], in assay [4], in [6] and in assay [7] was “inactive” in each case.

On to `CC(=O)[O][Al][O]C(C)=O`, for which the compound was classed as inactive in assay [1], in [2] and in assay [5]. Besides, the Potency entry in assay [3], in assay [8] and in [4] was “inactive” in each case.

Consider `CN(C)CCCN1c2ccccc2Sc2ccccc21`, for which, in [1], the fluorescence, % of fluorescein is -0.0365% [at 18.6 µM]. Also, the fluorescence, % of fluorescent control in assay [2] is -0.0313% [at 18.6 µM]; in assay [3], 0.0444% [at 18.6 µM]; in [9], 0.0019% [at 18.6 µM]; in assay [5], -0.0716% [at 18.6 µM]. In addition, the fluorescence, % of Rose Bengal in [8] is -0.194% [at 18.6 µM].

Regarding `Cn1c(=O)cc(Oc2ccc(F)cc2F)c2cnc(NCC(C)(C)O)nc21`, the outcome in [1], in assay [2], in [9] and in [5] was inactive. Besides, the Potency result in assay [3], in assay [8], in [4], in assay [6] and in [7] was “inactive” throughout.

In the case of `C[C@H](CCC(=O)O)[C@H]1CC[C@H]2[C@@H]3CC[C@@H]4C[C@H](O)CC[C@]4(C)[C@H]3C[C@H](O)[C@]12C`, the compound was classed as inactive in [1], in assay [2], in assay [9] and in assay [5]. Besides, the Potency result in assay [3], in assay [8], in [4] and in [6] was “inactive” each time. Besides, in [7], the Potency is 49.1 µM (active).

For the compound `O=C1OC(=O)C2C3C=CC(C3)C12` (stereo not drawn), the compound was called inactive in [1], in [2], in assay [9] and in assay [5]. Moreover, the Potency result in [3], in [8] and in assay [4] was “inactive” each time.

In the case of `Nc1ccccc1S(=O)(=O)c1ccccc1`, the result in [1], in [2], in assay [9] and in assay [5] was inactive. The Potency result in [3], in assay [4], in [6] and in assay [7] was “inactive” throughout.

In the case of `CCCCc1ncc(/C=C(\Cc2cccs2)C(=O)O)n1Cc1ccc(C(=O)O)cc1`, the call in assay [1], in [2], in assay [9] and in [5] was inactive. Moreover, the Potency entry in assay [3], in assay [8], in assay [4] and in assay [7] was “inactive” throughout.

Take `COc1ccnc(CS(=O)c2nc3ccc(OC(F)F)cc3[nH]2)c1OC` (stereo not drawn): the outcome in [1], in assay [2], in [9] and in assay [5] was inactive. The Potency result in assay [3], in assay [8], in assay [4] and in [6] was “inactive” in each case.
